Laboratory results as given in PubChem BioAssay (EPA / NIEHS).
Where “and” joins values, the source holds several entries; their conditions need not be identical. Identical values can stand only once. Inconclusive results are not listed. Calls of active or inactive are those of the source. Rule for the calls, unless noted: active = hit-call score of the fitted dose curve at least 0.9, where 1 is the maximum; inactive = score below 0.9.

Columns and labels:
[1] = read-out: E-selectin (Homo sapiens) (UniProt P16581); assay: BSK_SAg_Eselectin: BioMAP Diversity Plus: SAg Assay for Eselectin Biomarker Activity (AID 2283091); conditions: primary human HUVEC with PBMC; actives raise or lower the signal
In short: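 HUVEC co-cultured with PBMC, compound dosed then read at 24 h; E-selectin measured by ELISA. Activity fitted bidirectionally against DMSO as negative control and baseline.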

[2] = read-out: Monokine induced gamma interferon (MIG), CXCL9 (gene 4283); assay: BSK_SAg_MIG: BioMAP Diversity Plus: SAg Assay for Monokine induced gamma interferon (MIG) Biomarker Activity (AID 2283092); conditions: primary human HUVEC with PBMC; actives raise or lower the signal
In short: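 Measures CXCL9 protein by ELISA in a human vascular primary-cell co-culture (umbilical vein endothelium with PBMC) 24 h after chemical addition. Activity is scored up or down from the DMSO control.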

[3] = BSK_SAg_PBMCCytotoxicity: PBMC Cytotoxicity Assessment in the BioMAP Diversity Plus: SAg Assay (AID 2283093); conditions: primary human HUVEC with PBMC;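 note: PBMC viability measured as Alamar Blue reduction fluorescence at 546/580 nm; fitted both ways against DMSO so a hit may be loss or gain of signal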;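 for AC50: PBMC superantigen activated with SEB plus TSST-1 one hour after compound addition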
In short: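 Compound added to 75,000 PBMC/well for 1 h; SEB and TSST-1 then added at 20 ng/mL final each; 90 h incubation; Alamar Blue 6 h; read 546/580 nm ex/em. Activity fitted bidirectionally relative to DMSO baseline.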

[4] = BSK_SAg_Proliferation: Cell Proliferation Assessment in the BioMAP Diversity Plus: SAg Assay (AID 2283095); conditions: primary human HUVEC with PBMC
In short: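 Human umbilical vein endothelial cells co-cultured with PBMC; sulforhodamine B total-protein staining (0.1% SRB after 10% TCA fixation, absorbance 560 nm) at 96 h in sub-confluent culture. Fitted bidirectionally against DMSO.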

[5] = BSK_SAg_SRB: Viability Assessment in the BioMAP Diversity Plus: SAg Assay (AID 2283096); conditions: primary human HUVEC with PBMC;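 note: cells read one day after compound addition; hits may be either gain or loss of signal compared with DMSO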
In short: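 Total protein by sulforhodamine B staining, 24 h after dosing, in HUVEC–PBMC co-culture; DMSO-referenced bidirectional fitting.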

[6] = read-out: Interleukin-8 (IL8), CXCL8 (gene 3576); assay: BSK_SAg_IL8: BioMAP Diversity Plus: SAg Assay for Interleukin-8 (IL8) Biomarker Activity (AID 2283094); conditions: primary human HUVEC with PBMC; actives raise or lower the signal
In short: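 Human umbilical vein endothelial cells co-cultured with PBMC, stimulated with superantigen; IL-8 measured by ELISA 24 h after chemical dosing. Bidirectional fitting versus DMSO; SRB staining in parallel cultures tracks cytotoxicity.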

[7] = target: human CYP19A1, CYP19A1 (gene 1588) (UniProt P11511); assay: NVS_ADME_hCYP19A1: NovaScreen (NVS) CYP450-related Enzyme Activity (ADME) Assay for human CYP19A1 (AID 2283098; active = hit-call score of the fitted dose curve at least 0.9, where 1 is the maximum;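 for AC50: potency for inhibitors seen as loss of fluorescent enzyme signal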)
In short: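 Biochem, cell-free; recombinant enzyme + specific substrate; fluorescence intensity at 0.5 h post-dose; 10 uM duplicate primary, conc. series for actives; acetonitrile = negative control/baseline; positive and negative controls on every plate.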

[8] = target: human CYP2B6, CYP2B6 (gene 1555) (UniProt P20813); assay: NVS_ADME_hCYP2B6: NovaScreen (NVS) CYP450-related Enzyme Activity (ADME) Assay for human CYP2B6 (AID 2283101; active = hit-call score of the fitted dose curve at least 0.9, where 1 is the maximum)
In short: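 Recombinant protein, specific fluorescent substrate, read at 1 h post-dosing. Primary: single 10 uM, duplicate; follow-up: concentration series. Activity = signal loss vs acetonitrile baseline, with positive and negative controls on every plate.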

Measured: AC50

Chain of human CYP19A1, CYP19A1 (gene 1588) (P11511 whole entry, looked up): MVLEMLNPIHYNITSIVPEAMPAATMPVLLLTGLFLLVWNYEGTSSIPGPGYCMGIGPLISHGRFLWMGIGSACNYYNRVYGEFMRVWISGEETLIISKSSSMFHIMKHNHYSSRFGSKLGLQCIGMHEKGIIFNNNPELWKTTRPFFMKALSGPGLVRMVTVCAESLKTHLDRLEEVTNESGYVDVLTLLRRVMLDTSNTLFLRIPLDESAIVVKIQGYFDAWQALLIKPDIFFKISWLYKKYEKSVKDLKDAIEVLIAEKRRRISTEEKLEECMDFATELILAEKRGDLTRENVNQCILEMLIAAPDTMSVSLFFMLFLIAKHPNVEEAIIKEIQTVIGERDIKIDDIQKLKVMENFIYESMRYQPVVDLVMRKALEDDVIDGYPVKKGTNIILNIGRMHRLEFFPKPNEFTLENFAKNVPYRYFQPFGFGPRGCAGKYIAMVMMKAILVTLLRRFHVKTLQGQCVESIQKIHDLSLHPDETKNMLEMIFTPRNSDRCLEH
Chain of E-selectin (Homo sapiens) (P16581 whole entry, looked up): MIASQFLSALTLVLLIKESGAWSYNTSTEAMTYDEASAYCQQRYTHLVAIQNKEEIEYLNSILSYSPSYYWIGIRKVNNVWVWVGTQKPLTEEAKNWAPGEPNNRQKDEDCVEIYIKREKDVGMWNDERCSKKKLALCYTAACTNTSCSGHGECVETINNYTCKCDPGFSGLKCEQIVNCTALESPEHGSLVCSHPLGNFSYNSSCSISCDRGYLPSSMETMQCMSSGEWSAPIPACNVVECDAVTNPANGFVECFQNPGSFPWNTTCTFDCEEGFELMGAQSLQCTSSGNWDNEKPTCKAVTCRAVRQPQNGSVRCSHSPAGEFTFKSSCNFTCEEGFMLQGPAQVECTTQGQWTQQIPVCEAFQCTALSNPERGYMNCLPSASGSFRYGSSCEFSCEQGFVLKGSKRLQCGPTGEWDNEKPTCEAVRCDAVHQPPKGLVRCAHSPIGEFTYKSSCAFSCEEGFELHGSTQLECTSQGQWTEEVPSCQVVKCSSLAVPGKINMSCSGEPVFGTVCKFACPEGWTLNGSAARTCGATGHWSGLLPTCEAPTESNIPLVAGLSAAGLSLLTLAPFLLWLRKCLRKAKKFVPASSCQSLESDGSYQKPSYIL
Chain of human CYP2B6, CYP2B6 (gene 1555) (P20813 whole entry, looked up): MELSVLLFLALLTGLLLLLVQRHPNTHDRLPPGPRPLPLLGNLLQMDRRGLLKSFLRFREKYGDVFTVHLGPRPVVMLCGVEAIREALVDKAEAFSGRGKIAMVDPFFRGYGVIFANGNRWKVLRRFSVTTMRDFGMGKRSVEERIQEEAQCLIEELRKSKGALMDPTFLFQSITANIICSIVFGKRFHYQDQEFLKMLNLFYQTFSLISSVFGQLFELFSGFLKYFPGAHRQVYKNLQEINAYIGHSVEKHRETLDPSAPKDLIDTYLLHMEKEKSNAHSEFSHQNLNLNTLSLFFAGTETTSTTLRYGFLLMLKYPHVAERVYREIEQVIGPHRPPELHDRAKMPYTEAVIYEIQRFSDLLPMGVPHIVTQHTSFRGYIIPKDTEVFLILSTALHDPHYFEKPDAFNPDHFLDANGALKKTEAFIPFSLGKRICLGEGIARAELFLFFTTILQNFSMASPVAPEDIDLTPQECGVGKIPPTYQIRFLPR

CCCCCCCCCC(=O)OCC
inactive: [2] | [5]
active: [1] 20 µM | [3] 34.1 µM | [4] 33.5 µM

CCCCN(CCO)CCO
not listed: [7] | [8]
inactive: all other assays above

O=C1OC2(c3ccc(O)cc3Oc3cc(O)ccc32)c2ccccc21
active: [4] 1.02 µM
not listed: [7] | [8]
inactive: all other assays above

CCCO[Si](OCCC)(OCCC)OCCC
inactive: [1] | [2] | [3] | [4] | [5]

CCOC(=O)C=Cc1ccccc1
not listed: [7] | [8]
inactive: all other assays above

CC(C)Cc1ccc(C(C)C(=O)O)cc1 (centres undefined)
inactive: [1] | [2] | [3] | [4] | [5]

CCC(=O)OCC=Cc1ccccc1
inactive: [1] | [2] | [3] | [4] | [5]

c1ccc(Sc2ccccc2)cc1
active: [1] 30.2 µM | [2] 34.5 µM | [3] 33.9 µM | [4] 34 µM | [5] 31.7 µM

O=C(O)C(F)(F)C(F)(F)C(F)(F)C(F)(F)C(F)(F)C(F)(F)C(F)(F)C(F)F
inactive: [1] | [2] | [3] | [4] | [5]

CC(=O)CCC=C(C)CCC=C(C)C
active: [4] 20 µM
inactive: [1] | [2] | [3] | [5]

c1ccc(OCCOc2ccccc2)cc1
inactive: [1] | [2] | [3] | [4] | [5]

OCCN1CCOCC1
inactive: [1] | [2] | [3] | [4] | [5]

CCCCCCCC1CCCC1=O (centres undefined)
inactive: [1] | [2] | [3] | [4] | [5]

NC(=O)c1c(Cl)cccc1Cl
inactive: [1] | [2] | [3] | [4] | [5]

O=S1(=O)CC(Cl)(Cl)C(Cl)(Cl)C1
active: [1] 0.224 µM | [2] 2.75 µM | [3] 0.515 µM | [4] 0.0797 µM | [5] 0.655 µM

CC=CC(=O)C1=C(C)C=CCC1(C)C
inactive: [1] | [2] | [3] | [4] | [5]

COc1ccccc1NC(=O)CC(C)=O
inactive: [1] | [2] | [3] | [4] | [5]

C=C1CC/C=C(\C)CC[C@@H]2[C@@H]1CC2(C)C
inactive: [2]
active: [1] 20 µM | [3] 20 µM | [4] 22.8 µM | [5] 33.1 µM

COC(=O)c1ccc(C(=O)OC)cc1
inactive: [1] | [2] | [3] | [4] | [5]

CCCCOCCOCCO
not listed: [7] | [8]
inactive: all other assays above

CCCCCCCCCCCCS
active: [4] 20 µM | [5] 36.1 µM
inactive: [1] | [2] | [3]

CCn1cc(C(=O)O)c(=O)c2ccc(C)nc21
inactive: [1] | [2] | [3] | [4] | [5]

CC(C)(CO)CO
inactive: [1] | [2] | [3] | [4] | [5]

CC1=CC(C)C(C=O)C(C)C1 (centres undefined) (tested in a mixture with another compound)
inactive: [1] | [2] | [3] | [4] | [5]

CCOC(=O)CCCCCCCCC(=O)OCC
inactive: [1] | [2] | [3] | [4] | [5]

CC(=O)OCC=C(C)CCC=C(C)CCC=C(C)C
inactive: [1] | [2] | [3] | [4] | [5]

C[C@]12CC[C@@H]3c4ccc(O)cc4CC[C@H]3[C@@H]1CC[C@@H]2O
inactive: [1] | [3] | [7]
active: [2] 20 µM | [4] 13.5 µM | [5] 10.3 µM

CC(=O)c1ccc(C)cc1
inactive: [1] | [2] | [3] | [4] | [5]

CC(=O)OC(C)(C)C1CC=C(C)CC1 (centres undefined)
inactive: [1] | [2] | [3] | [4] | [5]

CC/C(=C(\c1ccccc1)c1ccc(OCCN(C)C)cc1)c1ccccc1
active: [1] 11.6 µM and 12.5 µM | [2] 14.1 µM and 11.3 µM | [3] 6.22 µM and 6.86 µM | [4] 4.55 µM and 5.13 µM | [5] 10.3 µM and 9.96 µM
inactive: [7] | [8]

CC(=O)OC(C)(C)C
inactive: [7]

CCCCC/C=C\C=C\C(=O)OCC
active: [7] 15.6 µM

O=S(=O)(O)C(F)(F)C(F)(F)OC(F)(F)C(F)(F)F
inactive: [1] | [2] | [3] | [4] | [5]
